We go through five compounds from PubChem BioAssay.

Molecules are shown by their SMILES. Active and inactive are the calls of the source.

The target in one assay is Albumin (Bos taurus) (UniProt P02769). Put plainly: bovine serum albumin binders on microarray, profiling panel, artefact control for SMM control protein annotation, biochemical, small-molecule microarray, Alexa647 label, 635/667 nm fluorescence (AID 1118).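 Also: score merges 667 nm emission intensity and signal-to-noise per printed compound spot.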 The conditions noted are these: BSA-A647 binding, fluorescence 635 nm, higher = more signal.
Chain of Albumin (Bos taurus) (P02769 whole entry, looked up): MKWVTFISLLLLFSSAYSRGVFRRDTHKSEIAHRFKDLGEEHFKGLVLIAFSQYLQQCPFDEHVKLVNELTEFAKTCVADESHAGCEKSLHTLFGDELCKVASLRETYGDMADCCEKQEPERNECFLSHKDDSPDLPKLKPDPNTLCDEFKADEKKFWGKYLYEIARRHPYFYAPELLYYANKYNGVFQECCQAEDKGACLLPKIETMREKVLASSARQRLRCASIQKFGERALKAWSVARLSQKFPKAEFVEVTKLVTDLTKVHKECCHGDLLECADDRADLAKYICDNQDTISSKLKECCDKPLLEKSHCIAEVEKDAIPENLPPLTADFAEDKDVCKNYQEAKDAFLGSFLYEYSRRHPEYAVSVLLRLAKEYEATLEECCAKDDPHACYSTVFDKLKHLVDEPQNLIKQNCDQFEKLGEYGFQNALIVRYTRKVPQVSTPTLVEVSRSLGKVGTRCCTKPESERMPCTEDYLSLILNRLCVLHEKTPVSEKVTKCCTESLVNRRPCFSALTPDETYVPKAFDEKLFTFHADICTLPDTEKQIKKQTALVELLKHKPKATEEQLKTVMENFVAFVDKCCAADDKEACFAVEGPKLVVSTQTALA
Assay [1] is described as follows: small-molecule microarray binders of probe aXIP, primary screen, biochemical, NeuroSMM set, 635/667 nm fluorescence (AID 1119).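 Also: probe is the protein aXip251-270 applied at 1 µg/mL to compound-printed slides; binding of probe to printed compounds measured as 667 nm fluorescence plus signal to noise.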 The conditions noted are these: higher = more signal, called active from +8 up or from −8 down.
The nature of assay [2]: small-molecule binders of probe aNOTCH3, primary screen, biochemical, small-molecule microarray, 635/667 nm fluorescence (AID 1120).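 Also: probe is a biotin-tagged antibody raised against NOTCH3 rather than NOTCH3 protein; score merges spot fluorescence near 667 nm with spot signal to noise.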 The conditions noted are these: higher = more signal.
Assay [3] in a line: small-molecule binders of probe aNOTCH2, primary screen, biochemical, small-molecule microarray, 635/667 nm fluorescence (AID 1121).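 Also: score merges feature fluorescence read at 667 nm with its signal to noise.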 The conditions noted are these: higher = more signal.
Assay [4] deals with Carbonic anhydrase 2 (Homo sapiens) (UniProt P00918). In words: CAII small-molecule binders, profiling panel, biochemical, small-molecule microarray, Alexa647-labelled CAII (AID 1122). The conditions noted are these: CAII-A647 binding fluorescence, higher = more signal.
Assay [5] in a line: COS7 lysate on small-molecule microarray, probe aHis, 635 nm (AID 1123).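 Also: z-score combines 667nm fluorescence intensity with signal-to-noise per printed compound spot.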 As to conditions: COS7 cell lysate, fluorescence, higher = more signal.
The nature of assay [6]: compound binding in COS7 lysate, probe aLAP1, primary screen, cell lysate, small-molecule microarray (AID 1124).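 Also: lysate comes from COS7 cells expressing LAP1 and is applied at 0.3 µg/mL; score merges spot fluorescence near 667 nm with signal-to-noise over triplicate slides.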 The conditions noted are these: probe aLAP1, fluorescence, higher = more signal.
In a further assay the test system is Sam68 (KHDRBS1). In words: Sam68 small-molecule binders, primary screen, biochemical, small-molecule microarray, 635 nm fluorescence (AID 1125).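 Also: score merges 667 nm channel intensity with signal to noise over triplicate slides.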 As to conditions: small-molecule microarray binding, higher = more signal.
For assay [7], the system named is Chordin-like protein 2 (CHRDL2). Put plainly: CHRDL2 small-molecule binders, primary screen, biochemical, small-molecule microarray, 635 nm fluorescence (AID 1126).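 Also: printed compound slides probed with Chrdl2 protein at 4 µg/mL for 1 h at 4 C; score merges 667 nm emission intensity with signal to noise over three replicate slides.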 The conditions noted are these: small-molecule microarray binding, fluorescence 635 nm; higher = more signal.
In assay [8] the target is Concanavalin-A (Canavalia ensiformis) (UniProt P02866). In words: ConA small-molecule binders, primary screen, artefact control for SMM control protein annotation, biochemical, small-molecule microarray, Alexa647 label, 635 nm (AID 1127).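 Also: z combines 667 nm emission intensity with signal-to-noise across three replicate slides.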 The conditions noted are these: ConA-A647 binding fluorescence, higher = more signal.
Chain of Concanavalin-A (Canavalia ensiformis) (P02866 whole entry, looked up): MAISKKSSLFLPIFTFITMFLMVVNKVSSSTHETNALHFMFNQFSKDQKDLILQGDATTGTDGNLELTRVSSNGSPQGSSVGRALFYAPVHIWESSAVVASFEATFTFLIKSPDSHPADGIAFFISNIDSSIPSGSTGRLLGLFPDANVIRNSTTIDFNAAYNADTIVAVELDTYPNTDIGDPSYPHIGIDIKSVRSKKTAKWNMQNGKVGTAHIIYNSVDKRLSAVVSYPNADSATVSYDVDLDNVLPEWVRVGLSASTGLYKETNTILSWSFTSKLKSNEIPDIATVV
Assay [9] in a line: anti-His antibody binders, primary screen, artefact control for SMM control protein annotation, biochemical, small-molecule microarray, 635 nm fluorescence (AID 1128).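 Also: score merges feature fluorescence with signal-to-noise for each printed compound spot.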 As to conditions: anti-His Alexa647 antibody binding, higher = more signal.
The test system of assay [10] is Human papillomavirus type 1a E7 protein (residues 1-88). In words: HPV1a E7 small-molecule binders, primary screen, biochemical, small-molecule microarray, residues 1-88, 635 nm (AID 1129). As to conditions: small-molecule microarray binding, fluorescence 635 nm; higher = more signal.
The target of assay [11] is Focal adhesion kinase 1 (Homo sapiens) (UniProt Q05397). In words: small-molecule microarray binders of FAK, primary screen, biochemical, 635/667 nm fluorescence, BSA, DTT (AID 1130).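 Also: composite of spot emission at 667 nm and signal to noise over triplicate slides.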 As to conditions: PTK2 binding, 635 nm fluorescence, higher = more signal.
Chain of Focal adhesion kinase 1 (Homo sapiens) (Q05397 whole entry, looked up): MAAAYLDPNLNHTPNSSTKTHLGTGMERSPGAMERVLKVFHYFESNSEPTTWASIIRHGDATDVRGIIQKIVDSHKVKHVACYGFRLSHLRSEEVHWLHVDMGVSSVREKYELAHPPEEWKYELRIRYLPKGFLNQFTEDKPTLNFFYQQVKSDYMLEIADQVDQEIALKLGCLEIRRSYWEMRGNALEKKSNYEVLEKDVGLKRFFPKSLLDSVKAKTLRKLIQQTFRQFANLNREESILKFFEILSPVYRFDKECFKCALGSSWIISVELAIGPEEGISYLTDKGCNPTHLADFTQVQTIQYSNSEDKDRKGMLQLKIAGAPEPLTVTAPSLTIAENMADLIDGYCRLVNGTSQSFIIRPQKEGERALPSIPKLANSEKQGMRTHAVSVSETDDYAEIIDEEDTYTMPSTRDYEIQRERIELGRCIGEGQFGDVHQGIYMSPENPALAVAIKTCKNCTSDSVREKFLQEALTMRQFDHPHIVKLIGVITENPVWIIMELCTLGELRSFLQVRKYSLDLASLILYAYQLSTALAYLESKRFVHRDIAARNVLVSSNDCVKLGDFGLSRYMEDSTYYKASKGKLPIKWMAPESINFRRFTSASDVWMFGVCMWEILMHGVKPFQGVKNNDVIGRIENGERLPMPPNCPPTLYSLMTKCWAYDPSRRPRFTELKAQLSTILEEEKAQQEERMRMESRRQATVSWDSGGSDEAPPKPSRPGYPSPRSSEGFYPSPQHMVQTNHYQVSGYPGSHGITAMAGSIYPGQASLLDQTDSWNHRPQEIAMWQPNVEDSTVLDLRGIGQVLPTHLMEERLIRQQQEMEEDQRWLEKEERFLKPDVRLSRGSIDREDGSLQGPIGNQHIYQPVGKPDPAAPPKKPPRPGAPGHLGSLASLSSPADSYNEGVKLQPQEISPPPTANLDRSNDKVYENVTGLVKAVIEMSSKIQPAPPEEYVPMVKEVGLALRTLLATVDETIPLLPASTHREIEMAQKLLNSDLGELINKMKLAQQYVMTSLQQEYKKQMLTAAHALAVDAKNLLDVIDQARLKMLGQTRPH
Assay [12] deals with Fibrinogen (Alexa647-labelled). In words: fibrinogen binders on compound microarrays, profiling panel, artefact control for SMM control-protein annotation, biochemical, small-molecule microarray, 635/667 nm fluorescence (AID 1131).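 Also: z-score merges 667 nm fluorescence with per-spot signal-to-noise over triplicate slides.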 The conditions noted are these: fibrinogen-A647 binding fluorescence, higher = more signal.
Assay [13] has as its target Follistatin (Homo sapiens) (UniProt P19883). Put plainly: follistatin binders on small-molecule microarrays, primary screen, biochemical, small-molecule microarray, 635/667 nm fluorescence (AID 1132). The conditions noted are these: FST binding, 635 nm fluorescence, higher = more signal.
For assay [14], the target named is Fibroblast growth factor 2 (Homo sapiens) (UniProt P09038). In words: FGF2 binders on small-molecule microarrays, primary screen, biochemical, small-molecule microarray, 635/667 nm fluorescence (AID 1133). As to conditions: small-molecule microarray binding, FGF2, fluorescence 635/667; higher = more signal.
Chain of Fibroblast growth factor 2 (Homo sapiens) (P09038 whole entry, looked up): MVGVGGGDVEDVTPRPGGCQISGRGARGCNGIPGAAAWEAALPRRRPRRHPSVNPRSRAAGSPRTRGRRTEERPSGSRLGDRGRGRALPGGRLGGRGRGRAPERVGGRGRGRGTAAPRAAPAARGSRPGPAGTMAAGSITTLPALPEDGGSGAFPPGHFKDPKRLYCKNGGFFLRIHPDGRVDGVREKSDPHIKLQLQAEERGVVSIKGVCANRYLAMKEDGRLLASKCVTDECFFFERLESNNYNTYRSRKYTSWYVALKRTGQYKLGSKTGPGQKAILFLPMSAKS
Assay [15] can be described thus: mitochondrial membrane potential change in A549 cells, profiling panel, cell-based, JC-1 fluorescence, basal, 24 h, 100 nL (AID 1138).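 Also: A549 lung adenocarcinoma cells under basal conditions with no added stimulus; test concentration not given here.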 As to conditions: higher = more signal.
For another assay, the system named is Lefty1. In words: Lefty1 binders on small-molecule microarrays, primary screen, biochemical, small-molecule microarray, 635/667 nm fluorescence (AID 1139). The conditions noted are these: small-molecule microarray binding, fluorescence 635/667; higher = more signal.
The test system of assay [16] is wheat germ agglutinin (Triticum aestivum), Alexa647-labelled. In words: wheat germ agglutinin binders on compound microarrays, profiling panel, artefact control for SMM control-protein annotation, biochemical, small-molecule microarray, 635/667 nm fluorescence (AID 1140).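 Also: score merges 667 nm feature emission with signal to noise over triplicate slides.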 As to conditions: WGA-A647 binding, 635 nm fluorescence, higher = more signal.
Assay [17] addresses Luciferin 4-monooxygenase (Photinus pyralis) (UniProt P08659). Put plainly: firefly luciferase enzyme inhibitors, primary screen, biochemical, luminescence, purified enzyme, 2006 set (AID 1141).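 Also: cell-free assay with purified firefly luciferase at 100 ng per well in PBS; test concentration not given here.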 The conditions noted are these: SteadyGlo luminescence, 30 min, higher = more signal, called active from +8 up or from −8 down.

Chain of Luciferin 4-monooxygenase (Photinus pyralis) (P08659 whole entry, looked up): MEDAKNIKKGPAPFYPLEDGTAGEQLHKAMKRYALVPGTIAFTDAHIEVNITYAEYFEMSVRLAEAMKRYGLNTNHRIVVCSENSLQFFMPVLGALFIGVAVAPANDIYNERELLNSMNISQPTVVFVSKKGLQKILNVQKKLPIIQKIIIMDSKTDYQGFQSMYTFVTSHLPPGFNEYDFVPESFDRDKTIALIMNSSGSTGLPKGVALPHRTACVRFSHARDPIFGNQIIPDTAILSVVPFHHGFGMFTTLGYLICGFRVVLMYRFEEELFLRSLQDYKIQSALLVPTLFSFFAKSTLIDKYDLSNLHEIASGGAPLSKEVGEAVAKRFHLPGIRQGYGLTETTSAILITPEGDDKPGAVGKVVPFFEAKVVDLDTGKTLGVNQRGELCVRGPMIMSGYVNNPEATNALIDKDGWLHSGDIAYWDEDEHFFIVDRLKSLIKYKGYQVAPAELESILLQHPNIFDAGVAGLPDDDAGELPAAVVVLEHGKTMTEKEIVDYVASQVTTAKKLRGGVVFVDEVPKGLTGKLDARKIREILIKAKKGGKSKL
Chain of Follistatin (Homo sapiens) (P19883 whole entry, looked up): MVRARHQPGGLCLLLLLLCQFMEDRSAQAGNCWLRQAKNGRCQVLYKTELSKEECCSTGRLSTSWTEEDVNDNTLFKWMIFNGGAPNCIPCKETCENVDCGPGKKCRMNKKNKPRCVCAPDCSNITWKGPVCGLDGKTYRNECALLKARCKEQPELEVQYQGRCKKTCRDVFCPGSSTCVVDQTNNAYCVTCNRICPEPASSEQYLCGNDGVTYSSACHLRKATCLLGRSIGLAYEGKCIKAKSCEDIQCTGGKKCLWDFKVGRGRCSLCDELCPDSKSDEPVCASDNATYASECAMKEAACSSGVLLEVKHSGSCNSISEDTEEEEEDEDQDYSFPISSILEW

For the compound `COCCOC(=O)N1C(=O)[C@@]2(c3cc(C#CCNC(N)=O)ccc31)[C@H](C(=O)N1CCc3cc(OC)c(OC)cc3C1)[C@H]1C(=O)O[C@H](c3ccccc3)[C@H](c3ccccc3)N1[C@@H]2c1ccccc1OCCO`, the composite z-score is 0.577 with Albumin (Bos taurus); 0.123 in [2]; -0.126 in assay [3]; 0.577 in assay [4]; 1.33 in [5]; 0.383 in assay [6]. In addition, the composite z-score in the assay with Sam68 (KHDRBS1) worked out at 1.29; in assay [7], 0.855; in assay [8], 0.794; in assay [9], 1.16; in assay [10], 0.778; in assay [11], 0.378. Moreover, the composite z-score amounted to 0.757 in assay [12]; 1.2 in [13]; 1.48 in assay [14]; 0.716 in the assay with Lefty1; 0.524 in assay [16]. Besides, in assay [1], the composite Z-score was -0.0476 (inactive). Further, the z-score in [15] was -1.12; in assay [17], -0.709 (inactive).

With `N#Cc1ccc(C(O)C2C=CC3C(=O)N(c4ccccc4)C(=O)C3N2Nc2ccccc2)cc1` (stereo not given), the composite z-score with Albumin (Bos taurus) worked out at 1.01; in assay [2] it was 0.194; in assay [3], 0.0675; in assay [4] it was 0.722; in [5], 1.59; in [6] it was 0.736. The composite z-score in the assay on Sam68 (KHDRBS1) is 0.195; in assay [7], -0.111; in assay [8] it was 0.73; in [9], 0.269; in [10], 0.455; in assay [11] it was 0.575. In addition, the composite z-score in [12] was 0.528; in assay [13], 0.351; in [14], -0.265; in the assay on Lefty1, -0.454; in assay [16], 0.502. In assay [1], the composite Z-score was 0.115 (inactive). Moreover, the z-score is -0.171 in [15] and -1.26 (inactive) in assay [17].

For the compound `O=C1O[C@H](c2ccccc2)[C@H](c2ccccc2)N2[C@H]1[C@@H](C(=O)N1CCN(c3ncccn3)CC1)[C@]1(C(=O)Nc3ccc(C#CC4(O)CCCCCC4)cc31)[C@H]2c1ccc(OCCO)cc1`, the composite z-score turned out to be 0.0591 with Albumin (Bos taurus); 1.39 in assay [2]; 0.606 in assay [3]; 0.62 in [4]; 3.46 in assay [5]; 1.61 in assay [6]. In addition, the composite z-score in the assay with Sam68 (KHDRBS1) stood at 1.29; in assay [7], 1.41; in [8], 1.1; in [9], 1.14; in assay [10], 1.23; in assay [11], 1.03. Besides, the composite z-score in assay [12] amounted to 0.966; in assay [13] it was 1.27; in assay [14] it was 1.48; with Lefty1, 1.38; in [16] it was 1.03. The composite Z-score in assay [1] was 6.42 (inactive). In addition, the figures for the z-score in assay [15] and in assay [17] were -1.46 and -1.2 (inactive), respectively.

Take `COCC1=C2[C@@H](CCc3ccccc3)OB(O)C[C@@H]2[C@@H]2C(=O)C=CC(=O)[C@@H]2C1`: the composite z-score with Albumin (Bos taurus) is 0.739; in [2], 0.334; in [3], -0.12; in assay [4], 0.295; in [5] it was 0.883; in assay [6], 0.481. Further, the composite z-score is 1.31 in the assay with Sam68 (KHDRBS1); 0.0197 in assay [7]; 1.02 in assay [8]; 1.39 in [9]; 0.736 in [10]; 0.238 in assay [11]. Moreover, the composite z-score in assay [12] worked out at 0.0217; in assay [13] it was 0.648; in assay [14], 0.519; in the assay with Lefty1, 0.654; in assay [16], 0.982. For the same compound, in assay [1], the composite Z-score was -0.228 (inactive). In addition, the z-score was -1.23 in assay [15] and -3.14 (inactive) in [17].

For `COc1ccc(CN(C2=CC[C@@]3(C(N)=O)C(=O)C(Cl)=C(Cl)C(=O)[C@@]3(C#N)C2)S(=O)(=O)c2ccc(Br)cc2)cc1`, the composite z-score with Albumin (Bos taurus) is 1; in assay [2], -0.128; in assay [3] it was -0.0273; in [4] it was 0.863; in assay [5], 1.84; in assay [6], 0.834. Further, the composite z-score with Sam68 (KHDRBS1) is 0.295; in assay [7], -1.54; in assay [8], 0.0331; in assay [9], 1.89; in assay [10] it was 0.289; in assay [11], 0.0558. For the same compound, the composite z-score was 0.115 in [12]; -0.539 in assay [13]; -0.537 in assay [14]; -0.53 in the assay with Lefty1; 0.324 in assay [16]. For the same compound, in assay [1], the composite Z-score is 0.317 (inactive). Moreover, the z-score in assay [15] was -1.87; in [17] it was -5.26 (inactive).
